Reference: PubChem BioAssay (NCATS)
Where “and” joins values, the source holds several entries; their conditions need not be identical. Equal values may be shown once. Inconclusive results are not listed. A number with no mark means an inactive call. Calls of active or inactive are those of the source. The call rests on the fitted dose curve; in most records, active means well fitted inhibition curve with a large enough effect; inconclusive means small, poorly fitted or top-dose-only effect; inactive means flat fitted curve, though single readings scatter.

Each compound was assayed on HaCat (assay: Cytotoxic Profiling of Annotated Libraries Using Quantitative High-Throughput Screening (AID 1296008; further: nearly all actives have a fitted effect of over 60% in size)). Conditions: Five cell lines viability, CellTiter-Glo ATP luminescence, 48-72 h; max response: hits give low values.
Outline: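 Cells exposed to compounds for 48 or 72 hr at 37 degrees Celsius. Viability read as ATP-coupled luminescence with CellTiter-Glo after 10 min at room temperature.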
On the % scale 0 is the no-effect control and ±100 the full control effect; potency means the concentration at half of the fitted maximal effect.

| SMILES | outcome | max response | Potency |
| --- | --- | --- | --- |
| CCCCCCCc1ccc(CCc2cccc(O)c2C(=O)O)cc1 | inactive | – | – |
| COCCNCCCn1c(C(=O)CF)c(-c2ccc(C)cc2)c2c(N)ncnc21 | – | -0.681% | – |
| N#Cc1ccc(C(c2ccc(C#N)cc2)n2cncn2)cc1 | – | 2.76% | – |
| COc1cc(Oc2ccnc3cc(OC)c(OC)cc23)ccc1NC(=O)NC(C)c1nccs1 (stereo not given) | inactive | – | – |
| OCCC#Cc1nc(-c2ccc(F)cc2)c(-c2ccncc2)n1CCCc1ccccc1 | – | 4.71% | – |
| Cc1ccc(NC(=O)c2cccc(C(C)(C)C#N)c2)cc1Nc1ccc2ncn(C)c(=O)c2c1 | – | – | 13.2 µM (active) |
| c1ccc(-c2nn3c(c2-c2ccnc4cc(OCCN5CCOCC5)ccc24)CCC3)nc1 | – | -14.5% | – |
| O=S(=O)(N=Cc1c(O)ccc2ccccc12)c1cccs1 | – | -24.1% | – |
| O=C(C=Cc1ccc(/C=C/C(=O)Nc2ccc(C3=NCCN3)cc2)cc1)Nc1ccc(C2=NCCN2)cc1 | – | -9.67% | – |
| Cc1cccc(-c2nn(C(=S)Nc3ccccc3)cc2-c2ccnc3ccccc23)n1 | – | -21.4% | – |
| COc1ccc2nc(S(=O)Cc3ncc(C)c(OC)c3C)[nH]c2c1 (stereo not given) | inactive | – | – |
| CN(C)c1ccc(C2Nc3ccc4ccccc4c3C3=C2C(=O)CC(C)(C)C3)cc1Br (stereo not given) | – | -24.3% and -7.34% | – |
| COc1cc2nccc(Oc3ccc(NC(=O)NC4CC4)c(Cl)c3)c2cc1C(N)=O | – | -5.23% and -15.3% | – |
| CCc1cc(Nc2nccc(-c3c(-c4ccc(OC)c(C(=O)Nc5c(F)cccc5F)c4)nc4ccccn34)n2)c(OC)cc1N1CCC(N2CCN(S(C)(=O)=O)CC2)CC1 | inactive | – | – |
| Nc1nccc(-c2ccc3noc(-c4ccc(Cl)cc4)c3c2)n1 | – | -32.6% | – |
| NC(=O)c1ccc(-c2nc(-c3ccc4c(c3)OCCO4)c(-c3ccccn3)[nH]2)cc1 | – | -0.259% | – |
| O=C(C1CC1)N1CC[C@@H](Cn2c(-c3ccc(-c4ccc5occc5c4)cc3)nc3cnccc32)C1 | – | -11.7% | – |
| Cc1c(CCOc2ccc(C(=O)O)cc2)c2cc(Cl)ccc2n1C(c1ccccc1)c1ccccc1 | – | 0.869% | – |
| CCOC(=O)C1=C[C@]2(CC)CCCN3CCc4c(n1c1ccccc41)[C@@H]32 | – | -26.7% and -18% | – |
| CC(C)(C)OC(=O)CN(Cc1ccc(Cl)cc1)Cc1ccc([N+](=O)[O-])s1 | inactive | – | – |
| Cn1c(=O)c(F)c(Nc2ccc(I)cc2F)c2c(=O)n(C[C@@H](O)CO)cnc21 | – | – | 0.833 µM (active) |
| Nc1ncnc2nc(-c3ccc(N4CCOCC4)nc3)cc(-c3cccc(Br)c3)c12 | – | 3.01% | – |
| Nc1cccc(S(=O)(=O)N2CCCN(S(=O)(=O)c3ccc4c(c3)OCCO4)CC2)c1 | – | -12.2% | – |
| COc1ccc2c3n(c(=NC(=O)c4cccnc4)nc2c1OC)CCN3 | – | – | 10.5 µM (active) |
| CCOc1cc(N2CCC(O)CC2)ccc1Nc1ncc2c(n1)N(C)c1ccccc1C(=O)N2C | – | 2.41% | – |
